The list is not random: actives were taken first. Their share in the collection is about 18%.
GCN5L2 inh: qHTS Assay for Inhibitors of GCN5L2; Histone acetyltransferase KAT2A (Homo sapiens), Q92830; GCN5L2 HAT assay, ThioGlo1 CoA-SH fluorescence; Potency, µM (top dose mostly 58.9 µM), for the others: top-dose activity change, negative = inhibition, hits mostly inhibitors; hit rate 0.21% among 390,000
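Preincubate 20nM GCN5L2 with compound 15 min, RT → add 50uM ThioGlo1 + 75uM H3(1-25) + 70uM acetyl-CoA → read fluorescence 0 and 20 min. Primary qHTS; fluorescent artifacts likely.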
VDR inhibitor: Inhibitors of the vitamin D receptor (VDR): qHTS. Vitamin D3 receptor (Homo sapiens), P11473. VDR-SRC2-3 peptide fluorescence polarization, 2 h. Potency, µM, without a hit: max response, negative = inhibition, usual class: inhibitors. hit rate 0.93% among 400,000. AID 504847, 2011
Target sequence (P11473 whole entry, looked up): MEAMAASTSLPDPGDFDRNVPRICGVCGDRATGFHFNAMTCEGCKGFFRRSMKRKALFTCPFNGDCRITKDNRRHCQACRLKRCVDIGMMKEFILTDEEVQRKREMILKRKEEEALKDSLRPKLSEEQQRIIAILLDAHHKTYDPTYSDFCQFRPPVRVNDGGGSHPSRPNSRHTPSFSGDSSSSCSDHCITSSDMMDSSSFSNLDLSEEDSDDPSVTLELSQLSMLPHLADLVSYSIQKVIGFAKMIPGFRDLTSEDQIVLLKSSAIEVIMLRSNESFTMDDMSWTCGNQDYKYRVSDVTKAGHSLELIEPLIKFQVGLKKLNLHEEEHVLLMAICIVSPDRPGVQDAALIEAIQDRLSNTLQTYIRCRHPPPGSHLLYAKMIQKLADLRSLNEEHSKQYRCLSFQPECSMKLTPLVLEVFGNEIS
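Fluorescence polarization assay of small-molecule disruption of VDR binding to coregulator peptide SRC2-3. Compounds and controls pin-transferred, then read after 2 h incubation at ambient room temperature.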
TDP1 inh: qHTS Assay for Inhibitors of Tyrosyl-DNA Phosphodiesterase (TDP1); recombinant TDP1, AlphaScreen DNA substrate cleavage; Potency, µM (titrated, usually from 130 µM), for the others: at the highest dose activity change, negative = inhibition, actives largely listed as inhibitors; hit rate 0.28% among 350,000; note: nearly all actives have a fitted effect of over 40% in size
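Steps: enzyme plus compound, 15 min RT; add biotin/phosphotyrosine-FITC oligonucleotide (15 nM final), react 5 min; add donor/acceptor beads (10 ug/ml final), 10 min; read AlphaScreen. Tdp1 at 1 nM final.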
DT40 TDP1 CPT: qHTS for Inhibitors of human tyrosyl-DNA phosphodiesterase 1 (TDP1): qHTS in cells in presence of CPT. chicken DT40 Tdp1-/-;hTDP1 cells + 20 nM CPT, ATP luminescence, 48 h. Potency, µM (titrated, usually from 46.2 µM), for inactives: at the highest dose activity change, negative = growth inhibition, usual class: inhibitors. hit rate 12% among 420,000; note: nearly all actives have a fitted effect of over 55% in size
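Chicken DT40 Tdp1-/- cells complemented with human TDP1, 400 cells/well, exposed to compounds plus 20 nM camptothecin for at least 48 h at 37 C; viability read as ATP content by CellTiter-Glo luminescence.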
DT40 TDP1 no CPT: qHTS for Inhibitors of human tyrosyl-DNA phosphodiesterase 1 (TDP1): qHTS in cells in absence of CPT | Potency, µM (titrated, usually from 46.2 µM), without a hit: top-dose activity change, negative = growth inhibition, actives largely listed as inhibitors | hit rate 15% among 420,000 | DT40 Tdp1-/- hTDP1 cells, no CPT, ATP luminescence, 48 h; note: nearly all actives have a fitted effect of over 55% in size
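DT40 Tdp1-/-;hTDP1 cells, no CPT (DMSO vehicle only), 400 cells/well; compounds pin-transferred; ≥48 hr, 37 °C; CellTiter-Glo 30 min RT dark, luminescence read.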
PLK1 PBD inh: qHTS for Inhibitors of PLK1-PDB (polo-like kinase 1 - polo-box domain): Primary Screen | Plk1 PBD binding of FITC phosphopeptide, fluorescence polarization | Potency, µM, for the others: max response, negative = inhibition, actives largely listed as inhibitors | Serine/threonine-protein kinase PLK1 (Homo sapiens), P53350 | hit rate 2.8% among 360,000; note: series mostly up to about 57 µM; nearly all actives have a fitted effect of over 65% in size
Numbers without * were called inactive; ? = inconclusive; · = no result given; [ ] = remark or other dose. Calls come from the whole dose curve; as a rule, active = well fitted curve in the direction sought with a large enough effect; inconclusive = small, poorly fitted or top-dose-only effect, or another doubt; inactive = no such curve, though single readings can be large; an effect the other way counts as inactive or inconclusive. % is set by controls: 0 for no effect and ±100 for the full control effect; potency is the fitted concentration of half-maximal effect.

SMILES	GCN5L2 inh	VDR inhibitor	TDP1 inh	DT40 TDP1 CPT	DT40 TDP1 no CPT	PLK1 PBD inh
CSc1cccc(NC(=O)CN2CCN(Cc3ccccc3C)S2(=O)=O)c1	-11%	0%	0%	?	?	·
CCc1nc(CN2CCOc3ccc(C(O)C4CCCCC4)cc3C2)c(C)[nH]1 (configuration not stated)	·	·	·	?	18µM*	·
Clc1cccc(Cc2c(-c3ccccc3)nc3c4ccccc4ccn23)c1	·	·	·	?	13µM*	5%
CCc1ccc(NS(=O)(=O)c2ccc3[nH]cc(C(=O)NCc4ccc(C)cc4)c(=O)c3c2)cc1	-1%	-9%	·	?	?	·
O=C(Nc1nnc(C2CCCCC2)s1)C1CCN(C(=O)c2ccco2)CC1	·	7%	·	?	?	·
CCOc1ccc(-c2cc3cc(OC)c(OC)cc3c(C)n2)cc1	1%	-11%	6%	-28%	?	-6%
CCOC(=O)[C@]12CCC=C1N(Cc1ccc(Cl)cc1Cl)C(=O)[C@H](CC(=O)N1CCOCC1)C2	·	·	·	?	21µM*	-7%
CCOc1ccc(-c2nnc(SCC(=O)NCCC(C)C)nc2-c2ccc(OCC)c(OC)c2)cc1OC	-10%	4%	-1%	15µM*	?	·
CCOc1ccccc1C(=O)NCc1ccc2c(c1)CCN2C(C)=O	-1%	8%	1%	0.92µM*	1.6µM*	·
COC(=O)c1cn(NC(=O)/C=C/c2ccc(OC)c(OC)c2)c(=O)c2ccccc12	-2%	-1%	5%	-16%	-14%	1%
Cc1ccc(Nc2cc(C)nc(-n3nc(C)cc3C)n2)cc1	-16%	8%	8%	3.3µM*	3.7µM*	·
CN(C)S(=O)(=O)c1ccc(Cl)c(NC(=O)COC(=O)/C=C/c2ccco2)c1	-6%	0%	50µM*	3%	-15%	15%
CC1(C(=O)NS(=O)(=O)c2ccc(C#N)cc2)CCN1C(=O)C1(c2ccccc2)CCCC1 (configuration not stated)	·	·	·	12µM*	13µM*	-4%
CCOc1ccc(OCCCC(=O)Nc2cc(Cl)ccc2-n2cncn2)cc1	-9%	-7%	0%	-11%	-12%	-9%
COc1cccc(Oc2ccc(C(F)(F)F)cc2NC(=O)CCc2nc3ccccc3c(=O)[nH]2)c1	-12%	16%	4%	16µM*	18µM*	10%
COc1cccc(N2CCN(C(=O)C3CCN(S(=O)(=O)c4c(C)noc4/C=C/c4ccccc4F)CC3)CC2)c1	-4%	2%	4%	?	?	·
COc1ccc(CC(=O)Nc2nc(-c3ccc(F)c(F)c3)cs2)cc1	-8%	16%	3%	21µM*	16µM*	0%
COCCNC(=O)C/C(C)=N/NC(=O)C(=O)NC1CCCCC1	-4%	4%	3%	1%	1%	24µM*
COc1cccc(CNC(=O)c2c(OC)cc(=O)n3c2CCN(C(=O)C2CC=CCC2)CC3)c1 (configuration not stated)	·	·	·	-9%	-13%	·
CCc1ccc(S(=O)(=O)/N=C2\C=C(NS(=O)(=O)c3ccccc3)C(=O)c3ccccc32)cc1	?	?	·	?	-27%	21µM*
CCN(C(C)=O)c1cnc(C=NNC(N)=S)c2ccccc12	·	?	·	3.7µM*	4.6µM*	-7%
CCCNC(=O)/C=C/C(=O)O	-3%	-24%	5%	-3%	-10%	-7%
COc1ccc(CCNS(=O)(=O)c2ccc(N3CCCCS3(=O)=O)cc2)cc1	4%	6%	4%	23µM*	21µM*	·
Cc1c(NC(=O)C(C)OC(=O)/C=C/c2ccc(OC(F)F)cc2)c(=O)n(-c2ccccc2)n1C (configuration not stated)	1%	0%	-3%	-2%	-4%	-11%
Cc1ccc(Nc2nc(N)c([N+](=O)[O-])c(NCCO)n2)cc1C	-6%	-12%	4%	10%	-24%	-10%
SMILES	GCN5L2 inh	VDR inhibitor	TDP1 inh	DT40 TDP1 CPT	DT40 TDP1 no CPT	PLK1 PBD inh
COc1ccc(C(=O)N(C)CC2CCN(CCc3cccc(C(F)(F)F)c3)CC2)cc1C	-10%	-2%	·	?	?	5%
NCCCC[C@H]1CNC(=S)N1CCCCC1CCCCC1	0%	3%	6%	9.2µM*	7.3µM*	-8%
COc1ccc2c(CNCc3cccs3)c(C(=O)O)n(Cc3ccccc3C)c2c1	0%	-5%	5%	?	2.9µM*	·
CCCCNC(=O)C1(C)CCCCN1C(=O)c1c(Cl)cccc1Cl (configuration not stated)	·	·	·	?	13µM*	-2%
COc1cc(C(=O)Nc2c(C(=O)Nc3ccccc3F)oc3ccccc23)cc(OC)c1OC	-2%	19%	-1%	5.2µM*	4.1µM*	·
COc1ccc(CCNC(=O)c2cnn(-c3nccc(-c4ccco4)n3)c2C)cc1	·	·	·	18%[9.04 µM]	-21%	·
CCOC(=O)c1[nH]c(C)c(C(=O)NCc2cccc(OC)c2)c1C	-10%	4%	3%	-3%	-22%	·
COCc1ccc(C(=O)N2CCC(CCC(=O)Nc3cccc(C)c3)CC2)s1	2%	?	3%	-4%	0%	3%
Cc1ccc(-c2ccnc(-n3ncc(C(=O)NCCN4CCOCC4)c3C3CC3)n2)o1	·	·	·	21µM*	-24%	·
COc1ccc(N(C(=O)c2snc(C(N)=O)c2N)C(C(=O)NC2CCCCC2)c2ccc(C)o2)cc1 (configuration not stated)	-10%	9%	·	?	16µM*	-8%
Cc1cc(C(=O)CN2C(=O)C(=O)N(C3CCCC3)C2=O)c(C)n1CCc1ccc(F)cc1	1%	12%	1%	18µM*	?	-17%
CCCCN(C(=O)Cc1ccc(S(=O)(=O)N2CCOCC2)s1)c1c(N)n(CC(C)C)c(=O)[nH]c1=O	-2%	-3%	-8%	-2%	0%	-8%
CCOC(=O)CSc1nc2sc3c(c2c(=O)n1-c1ccc(OCC)cc1)CCN(C)C3	-23%	9%	·	?	23µM*	-12%
O=Cc1ccc(Sc2ncccn2)o1	1%	9%	3%	7%	2%	-23%
Cc1ccc(NS(=O)(=O)c2ccccc2Cl)c2c1CC(C)(C)O2	-1%	1%	-2%	20µM*	14µM*	0%
CN=C1N[C@H](c2ccccc2)N(c2ccccc2)S1	?	25µM*	19%	?	?	·
Cc1ccc(S(=O)(=O)CCc2nc3ccccc3s2)cc1	3%	-1%	16%[56.1 µM]	31%	?	24µM*
COc1cccc(-c2cnc(C(O)c3ccc(-c4ccccc4)cc3)[nH]2)c1 (configuration not stated)	·	·	·	?	?	3%
O=C(NC1CC(=O)N(c2cccc(F)c2)C1)c1cc2ccccc2o1 (configuration not stated)	-4%	5%	3%	-27%	?	·

Screening results from PubChem BioAssay.
